Screening results as filed in PubChem.
Hits are enriched below; roughly 7.7% of the tested compounds scored in any of these assays.
HCMV antiviral: blocks human cytomegalovirus replication; 410,000 compounds, 4.5% hits; activity change, negative = inhibition, % at 57.5 µM; AID 1259415; HFF cells, HCMV-luciferase reporter, 72 h; stronger effect = lower value; in the data active = activity change below about -60%; inconclusive = no clear call, values can overlap the other calls; inactive = above about -39%
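Two compound doses tested in HFFs infected with HCMV-luciferase, MOI 1 PFU/cell, 72 h at 37C. Lysate luminescence read with OneGlo; data normalized against buffer-only and 10uM Salinomycin inhibitor controls.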
TbPYK inhibitor: blocks Trypanosoma brucei pyruvate kinase; Q57TT1; TbPYK enzyme, Kinase-Glo Plus ATP luminescence, 45 min; Potency, µM (titrated, usually from 76.8 µM), for the others: top-dose activity, negative = inhibition, hits mostly inhibitors; 410,000 compounds, 0.12% hits; AID 624173; also: potency is read from the fitted curve at half-maximal effect; nearly all actives have a fitted effect of over 50% in size
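Screened from lowest to highest concentration, compounds were pinned into TbPYK/substrate mixtures, and ADP (130 uM final) was added. Plates sat at room temperature for 45 min prior to Kinase-Glo Plus detection by luminescence.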
RE007 growth inh: less growth of the S. pombe RE007 Vpr strain; S. pombe RE007 Vpr strain, BacTiter-Glo ATP luminescence, 24 h; Potency, µM (series often up to 92.2 µM), inactives show at the top dose activity change, negative = less growth, actives largely listed as inhibitors; 360,000 compounds, 0.21% hits; AID 651644; active = well fitted falling curve with a large enough effect; inconclusive = small, poorly fitted or top-dose-only effect; inactive = no such curve, though single readings can be large or run the other way; also: potency is read from the fitted curve at half-maximal effect; nearly all actives have a fitted effect of over 50% in size
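Fission yeast strain RE007, carrying one chromosomally integrated HIV-1 vpr copy, was seeded at OD 0.01 in PMG+AL medium with 23 nL pinned compound. After 24 h at 30 °C and 99% humidity, viability was read by BacTiter-Glo luminescence.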
FBPA Giardia inh: blocks Giardia fructose-bisphosphate aldolase activity; 290,000 compounds, 0.71% hits; purified Giardia FBPA; Potency, µM (series often up to 59.6 µM), for inactives: at the highest dose activity, negative = inhibition, usual class: inhibitors; also: potency is read from the fitted curve at half-maximal effect; nearly all actives have a fitted effect of over 55% in size
Target sequence (A8B2U2 whole entry, looked up): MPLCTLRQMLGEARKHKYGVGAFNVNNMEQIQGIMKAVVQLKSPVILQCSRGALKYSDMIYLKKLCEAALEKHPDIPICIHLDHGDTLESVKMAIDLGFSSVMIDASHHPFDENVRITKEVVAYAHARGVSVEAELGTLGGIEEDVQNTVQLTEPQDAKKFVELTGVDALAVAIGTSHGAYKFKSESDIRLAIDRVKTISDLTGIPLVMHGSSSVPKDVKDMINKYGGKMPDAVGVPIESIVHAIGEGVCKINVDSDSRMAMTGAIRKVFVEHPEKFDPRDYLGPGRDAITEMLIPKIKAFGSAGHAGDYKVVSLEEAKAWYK
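Giardia FBPA (40 nM reagent) was preincubated 10 min at RT with compound (up to 57.5 uM final), then substrate plus GAPDH/TPI/NAD/arsenate coupling system with diaphorase/resazurin was added; resorufin fluorescence (525/598 nm) was read after 20 min.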
FMDV antiviral: foot and mouth disease virus antiviral activity | AID 1159524 | FMDV antiviral cell-based qHTS | 410,000 compounds, 1.2% hits | Potency, µM (titrated, usually from 57.9 µM), without a hit: top-dose activity change, negative = inhibition, actives largely listed as inhibitors; calls by dose curve; tested in HEK293T cells; also: read-out not given here; potency is read from the fitted curve at half-maximal effect; nearly all actives have a fitted effect of over 45% in size
Sm TGR inh: blocks Schistosoma mansoni thioredoxin glutathione reductase. Potency, µM (titrated, usually from 114 µM), for the others: at the highest dose activity change, negative = inhibition, most hits filed as inhibitors. AID 485364. purified TGR, DTNB reduction, TNB absorbance 405 nm. 360,000 compounds, 3% hits. Q962Y6; also: potency is read from the fitted curve at half-maximal effect; nearly all actives have a fitted effect of over 60% in size
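TGR 20 nM + NADPH 100 uM (dispensed conc.), cpd preinc 15 min RT; start with NADPH (500 uM addition) then DTNB (15 mM addition). Kinetic TNB absorbance, 405 nm filter. Four-parameter Hill fit across titration.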
Active calls of the source: *. Unless noted, calls follow the shape of the dose curve; as a rule, active = well fitted curve in the direction sought with a large enough effect; inconclusive = small, poorly fitted or top-dose-only effect, or another doubt; inactive = no such curve, though single readings can be large; an effect the other way counts as inactive or inconclusive. % is scaled to controls: 0 for no effect and ±100 for the full control effect.

How did Cc1cc(=O)oc2cc(Oc3ncccc3[N+](=O)[O-])ccc12 do in these assays?
HCMV antiviral: -8.2; TbPYK inhibitor: 0.6%; RE007 growth inh: inconclusive; FBPA Giardia inh: -0.6%; FMDV antiviral: 0.0%; Sm TGR inh: 5.4%

What do the screens show for `CCCCOC(=O)Nc1cc(Cl)ccc1C`?
HCMV antiviral: -80.7*; TbPYK inhibitor: 2.6%; RE007 growth inh: -14.3%; FBPA Giardia inh: -3.4%; FMDV antiviral: 2.0%; Sm TGR inh: 13.8%

What do the screens show for `Cc1cnc(-n2ncc(C(=O)N(C)CC3CCCN(C)C3)c2C2CC2)nc1-c1cccs1` (configuration not stated)?
FMDV antiviral: -15.8%

How did Clc1cccc(-c2ccc(-c3nc4ccccn4c3NCc3ccccc3)cc2)c1 do in these assays?
HCMV antiviral: -80.3*; TbPYK inhibitor: -3.9%; RE007 growth inh: inconclusive; FMDV antiviral: -21.0%

How did Cc1ccc(N(C)C(=O)C2CCN(S(=O)(=O)c3c(C)noc3/C=C/c3c(C)cc(C)cc3C)CC2)cc1 do in these assays?
HCMV antiviral: 20.7; TbPYK inhibitor: -0.5%; FMDV antiviral: -13.3%; Sm TGR inh: 0.4%

Results for Cc1ccc(NC(=O)N2CCc3cc(S(=O)(=O)N4CCC(C)CC4)ccc32)cc1C ?
HCMV antiviral: 15.5; TbPYK inhibitor: -0.3%; FMDV antiviral: -11.2%; Sm TGR inh: -1.9%

How did Cc1cccc(C)c1NC(=O)CSc1ncc2c(n1)-c1ccc(Cl)cc1N(Cc1ccccc1)S2(=O)=O do in these assays?
HCMV antiviral: -98.7*; TbPYK inhibitor: 6.8%; FMDV antiviral: -11.1%; Sm TGR inh: 5.3%

Results for Oc1ccc(CNc2cccc(F)c2F)c2cccnc12 ?
Sm TGR inh: 0.112µM*

Results for COc1ccc(OC)c(/C=C/c2ccnc3ccccc23)c1 ?
HCMV antiviral: -98.3*; TbPYK inhibitor: 0.4%; RE007 growth inh: 5.1%; FMDV antiviral: -7.0%

What do the screens show for `O=C(CCc1nc2ccccc2c(=O)[nH]1)N1CCN(C/C=C/c2ccccc2)CC1`?
HCMV antiviral: 13.3; TbPYK inhibitor: 0.0%; RE007 growth inh: -2.1%; FBPA Giardia inh: -4.1%; FMDV antiviral: 20µM*; Sm TGR inh: 3.6%

What do the screens show for `C=CCNC1=C(Cl)C(=O)c2ccccc2C1=O`?
HCMV antiviral: 68.4; TbPYK inhibitor: -0.8%; RE007 growth inh: 20µM*; FBPA Giardia inh: inconclusive; FMDV antiviral: -14.3%; Sm TGR inh: 44.7µM*

How did COCC(C)n1c(-c2ccc3c(c2)NC(=O)CO3)csc1=Nc1ccc(OC(F)F)cc1 (configuration not stated) do in these assays?
HCMV antiviral: -88.2*; TbPYK inhibitor: -6.6%; RE007 growth inh: 22.3%; FBPA Giardia inh: -5.8%; FMDV antiviral: 20µM*; Sm TGR inh: -8.9%

Results for CC(C)(C)N1CC(c2nc3ccccc3n2Cc2ccc(Cl)cc2)CC1=O (configuration not stated) ?
HCMV antiviral: -1.2; TbPYK inhibitor: 3.2%; RE007 growth inh: 0.8%; FBPA Giardia inh: -0.3%; FMDV antiviral: -23.7%; Sm TGR inh: -16.0%

Results for O=C(COC(=O)c1ccccc1C(=O)c1ccc(Cl)cc1)NCCc1ccccc1 ?
HCMV antiviral: -76.3*; TbPYK inhibitor: 17.1%; RE007 growth inh: 3.4%; FBPA Giardia inh: -18.2%; FMDV antiviral: -17.1%; Sm TGR inh: -5.3%

How did Cn1ncc(Cl)c(Oc2ccc(Cl)cc2)c1=O do in these assays?
HCMV antiviral: 59.1; TbPYK inhibitor: -15.7%; RE007 growth inh: 5.1%; FBPA Giardia inh: 2.2%; FMDV antiviral: -8.6%; Sm TGR inh: -12.0%

Results for CCCCN1C(=O)C(O)(CC(=O)c2ccc(CC)cc2)c2cc(Br)ccc21 (configuration not stated) ?
HCMV antiviral: -78.8*; TbPYK inhibitor: 1.4%; FMDV antiviral: -8.2%; Sm TGR inh: -6.8%

What do the screens show for `Cc1nn(-c2ccccc2)c(-c2ccccc2)c1C(=O)O`?
HCMV antiviral: -67.1*; TbPYK inhibitor: -0.4%; RE007 growth inh: -3.4%; FBPA Giardia inh: 0.8%; FMDV antiviral: -16.3%; Sm TGR inh: -25.8%

What do the screens show for `CCN(CC)c1c([N+](=O)[O-])c(=O)n(C)c2ccccc12`?
HCMV antiviral: -32.3; TbPYK inhibitor: 2.5%; RE007 growth inh: 8.1%; FBPA Giardia inh: -27.3%; FMDV antiviral: inconclusive; Sm TGR inh: -0.6%

Results for COc1ccc(OC)c(/C=C/c2ccc3cccc(O)c3n2)c1 ?
HCMV antiviral: -65.4*; FBPA Giardia inh: -1.1%; Sm TGR inh: -18.3%

Results for COc1ccc(Cc2ccccc2C(=O)O)cc1 ?
HCMV antiviral: -18.0; TbPYK inhibitor: -5.3%; RE007 growth inh: 10.2%; FMDV antiviral: -1.6%

Results for COc1ccc(N2CCN(C(=O)c3cc(N4C(=O)C5C6CCC(C6)C5C4=O)ccc3Cl)CC2)cc1 (configuration not stated) ?
HCMV antiviral: -36.0; TbPYK inhibitor: 0.7%; RE007 growth inh: -2.4%; FBPA Giardia inh: 5.9%; FMDV antiviral: inconclusive; Sm TGR inh: -11.9%

Results for COc1ccc(OC)c(/C=N/N=C2\SCC(=O)N2Cc2ccco2)c1 ?
HCMV antiviral: -1.6; TbPYK inhibitor: -12.3%; FBPA Giardia inh: 0.6%; FMDV antiviral: -2.9%; Sm TGR inh: -16.0%

What do the screens show for `CC(C)(C)C(=O)Cn1ncc(Br)c(Br)c1=O`?
HCMV antiviral: -101.0*; TbPYK inhibitor: 4.1%; RE007 growth inh: -23.3%; FBPA Giardia inh: -0.2%; FMDV antiviral: inconclusive

Results for Cc1cccc(-c2nc(SCC(=O)NCc3ccco3)c3c(=O)n(C)c(=O)n(C)c3n2)c1 ?
HCMV antiviral: 6.3; TbPYK inhibitor: 3.7%; FMDV antiviral: -7.8%; Sm TGR inh: 9.8%

How did CCn1nc([N+](=O)[O-])c(C(C#N)c2nc3ccccc3n2C)c(Cl)c1=O (configuration not stated) do in these assays?
HCMV antiviral: -13.8; TbPYK inhibitor: -16.0%; RE007 growth inh: 9.4%; FBPA Giardia inh: 4.5%; FMDV antiviral: 0.0%; Sm TGR inh: 14.1µM*
